The campaign covered roughly 31,000 sequences. About 1,400 (4.5%) were called active. The sample as a whole holds a higher share of actives than the screen did. Unmarked numbers belong to inactive results.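 How the source made its calls: active means median seed-adjusted z-score above 1 or below -1; inactive means the rest.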

The nature of the assay: Novel Modifiers of Survival Motor Neuron (SMN) Protein: Gene Identification via Genome-wide siRNA Screen.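 Further: luminescence tracks full-length SMN protein made from the SMN2 reporter.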 As to conditions: HEK293T SMN2-luciferase reporter, siRNA knockdown, 72 h; actives lie on both sides. Summed up:
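siRNA screen, 10418 genes ×3 siRNAs; 1 pmol/well, lipid reverse transfection into HEK293T SMN2-luc reporter line. 72 h, 37 °C, 5% CO2; ONE-Glo readout. Data: neg-ctrl normalized, log10, MAD; hit = MAD >1.0 or < -1.0.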
(Reporter assays use an easily measured gene product as a stand-in for the process of interest.)
For CACUGGAUUUGAGAGGUUATT against ABHD7, the median seed-adjusted z-score is -0.301.

As to GGCCUAUCCUGAUUCUGAUTT against RND2, the median seed-adjusted z-score was -0.0613.

Turning to GGUUGAAGAUGGUACUCCUTT against ADAMTS20, the median seed-adjusted z-score is 1.44 (active).

Turning to GAUAUAUCCGAAACCAGUATT against PDGFD, the median seed-adjusted z-score was 0.366.

Turning to CCACUAGCACAUUCCGCAATT against RBP2, the median seed-adjusted z-score was 0.0132.

With CCAGGCAAAUAGUGAAGAATT against VAX1, the median seed-adjusted z-score was 0.937.

On to GAUACAUGAAGGUAUACAATT against POLR3G, for which the median seed-adjusted z-score was -0.485.

CAUUGGGCCUAGAAAUUCATT against CNKSR1: the median seed-adjusted z-score is 0.217.

As for GGAGAGGAUUAUUUCCGCATT against SDR9C7, the median seed-adjusted z-score was 0.

As to CCGUCAUUGUCAACCGGAATT against SLC4A5, the median seed-adjusted z-score was 1.3 (active).

On to GGCCCUAUGUAUAUGCUUUTT against AK3, for which the median seed-adjusted z-score is -0.0313.

On to CCAGUGGAGUGGUAUCUAUTT against RBBP5, for which the median seed-adjusted z-score is 0.169.

CCAUAAUGAUAGAGUUUAATT against SLC24A4: the median seed-adjusted z-score was 0.0358.

Turning to CCGGCAAGAUUAUCGAGUATT against HCFC1, the median seed-adjusted z-score is 1.47 (active).

Take GAUUCGUUCUUCUACAACUTT against PSMD2: the median seed-adjusted z-score was -1.44 (active).

With CAACCACCAUCUGACCUUUTT against MMP15, the median seed-adjusted z-score is -0.0489.

Regarding GGUUUGAAAUUCUAACAAATT against TXNDC6, the median seed-adjusted z-score was 0.156.

On to GCAUUACAGUACUUACGUATT against BTAF1, for which the median seed-adjusted z-score was -1.19 (active).

As for GCAAGAUCCCAAAUCAGCATT against ADAT1, the median seed-adjusted z-score is 0.404.

Consider UGCACGAUCUUCUACCCAATT against TKTL1, for which the median seed-adjusted z-score is -0.495.

For the sequence CGACAAGUCUGACAGGGAUTT against PQBP1, the median seed-adjusted z-score is -1.12 (active).

For GGUGUUGAGUUUCUGCAAATT against CHMP1A, the median seed-adjusted z-score was 0.

Regarding GAGCAGGUGUUAUUAUGGATT against CLCN3, the median seed-adjusted z-score was -0.0801.

Consider CUAUCCAACUCAAACGAUUTT against USP9Y, for which the median seed-adjusted z-score is 0.012.

Consider CAGCUGUAGUUCUAACUAUTT against ZNF23, for which the median seed-adjusted z-score is -0.106.

Take CCAUUGAAGUGGUUAAGAATT against CCNE2: the median seed-adjusted z-score is 0.801.

With GGUGAUGACUGCUUGAUGATT against PSKH1, the median seed-adjusted z-score was -2.03 (active).

Regarding GCAGUUGUCCAGUUACGAATT against RAD50, the median seed-adjusted z-score is 0.266.

In the case of CCCUUAAUAGAGAGAGUUATT against AADAT, the median seed-adjusted z-score was 0.0891.

Regarding GAACCAAAUUGUACGAGAATT against IRX3, the median seed-adjusted z-score is -0.285.

Consider GAAUCAACAAGAUUGGGAATT against CBS, for which the median seed-adjusted z-score was -0.0696.

Take GCAGAGUCACUUUGACAAUTT against CHRNG: the median seed-adjusted z-score was 0.221.

As for CCGAAGAAGCAAUAUCGAATT against CRKRS, the median seed-adjusted z-score was -1.16 (active).

Consider CAAGGAGCAAGGUUCGGAATT against KIRREL3, for which the median seed-adjusted z-score was -0.206.

In the case of GGACCAUUUAGAGAAGGUUTT against WARS2, the median seed-adjusted z-score is 0.21.

Regarding GGCAUUGCUUAAUGAUAUATT against SF3B1, the median seed-adjusted z-score was -3.65 (active).

As to GAAUUUGCGAUGUACUUAATT against CSNK1A1, the median seed-adjusted z-score was -0.608.

As to GCAACUUCCUAGAACUGUUTT against PCYT1B, the median seed-adjusted z-score is 0.177.

GGAUAGUGAUGAUGUCUAUTT against GPR98: the median seed-adjusted z-score is -0.509.

With CCUCGACCUGGUCACUUUATT against TRMU, the median seed-adjusted z-score is 0.0312.

As for GCCCAAUACUUGCAAGUGATT against KCNA2, the median seed-adjusted z-score is -1.03 (active).

As for GAUGAUUUUUGGAGACCUATT against TRPV5, the median seed-adjusted z-score was 0.0879.

Turning to GAACUGACAUGGGAAGAUUTT against DUOX1, the median seed-adjusted z-score was -1.09 (active).

As for AUCCGAUGGUGGUUACUGATT against MCOLN1, the median seed-adjusted z-score was -0.522.

With CUAUGUCGUUGAAAACCAUTT against KCNE1, the median seed-adjusted z-score was -0.347.

For GAGUUGUCGACACCACUUATT against PROS1, the median seed-adjusted z-score was 0.436.

For GCAUAUUCCGGUGAUAACUTT against RAB6C, the median seed-adjusted z-score is -1.08 (active).

Take GAAUGGUCCUAAAACACCATT against NFE2L2: the median seed-adjusted z-score is -0.596.

In the case of CGACCUACCGAGAAGAAAATT against GJB3, the median seed-adjusted z-score was -0.198.

GCUCAUCCACUAUAACCAUTT against CA10: the median seed-adjusted z-score was 0.255.

In the case of GGAAAUAUGCGGCUACGGATT against NADSYN1, the median seed-adjusted z-score was 0.217.

Regarding AGAGAUCACCGAUUACAGATT against ISG20, the median seed-adjusted z-score was 0.0209.

Regarding GAAAUCGACUCUCACCAAATT against IL18RAP, the median seed-adjusted z-score was -0.681.

Take CCUCAUGACUUCGCAAAUATT against COPB1: the median seed-adjusted z-score is -0.839.

On to AAUUCCUCUUCAACAUGUATT against HOXD9, for which the median seed-adjusted z-score is -0.123.

For GUAAAUCACCGGCUACAAATT against ITGA3, the median seed-adjusted z-score is 0.

With CAGUGCUGUUAGAAUAAAATT against ZNHIT1, the median seed-adjusted z-score is -0.497.

As to GCCCAUUAAUAUUAUAGGUTT against LAP3, the median seed-adjusted z-score was 0.0175.

Consider GGAUCAAGACGUGAACGAUTT against CPSF6, for which the median seed-adjusted z-score is -2.38 (active).

On to GCCGAACUAUCUGAGAAUATT against PCDH1, for which the median seed-adjusted z-score is -0.514.

Turning to GCAUACAUAUGGUAUAGCATT against DDX20, the median seed-adjusted z-score is -0.0137.

Consider ACCUUGGUGUUGGACCUCATT against RNF26, for which the median seed-adjusted z-score is 0.359.

For GGCUGAGAUGCGUCGUAAATT against ARCN1, the median seed-adjusted z-score was -1.25 (active).

Take GCUGUAGCCUUGAUGCCUATT against INMT: the median seed-adjusted z-score was 0.863.

As for GGAUCCUAUUGAGAGGCUATT against HS2ST1, the median seed-adjusted z-score was 0.421.

For the sequence GACCUGAUGUGGACCCAGATT against MIOX, the median seed-adjusted z-score was 0.14.

For the sequence GGAAAUCGUUCAGUAAGAATT against ZNF175, the median seed-adjusted z-score is -0.0194.

On to GGAAUAUGAGGUGACCGUUTT against IL17RA, for which the median seed-adjusted z-score is -1.29 (active).

As to GGUCUACCGGAUUAUCACATT against BRD2, the median seed-adjusted z-score was -0.242.

With GACUCCCAUUUGAGACUUUTT against ZMAT1, the median seed-adjusted z-score is -0.123.

In the case of GCAGAGAUCAGCAACGUGATT against KRT77, the median seed-adjusted z-score is -0.0863.

In the case of CGGCCUUCAUCGCAGUACATT against SLC7A5, the median seed-adjusted z-score is 0.00397.

Consider AGCUCAACGUGCUGGAUUATT against PIP5KL1, for which the median seed-adjusted z-score was -0.819.

Consider CGCAAAAGGCUACCACGAATT against CD300LF, for which the median seed-adjusted z-score was -0.264.

Take CCCAACAACUGGUAUCUUUTT against CD33: the median seed-adjusted z-score is -0.355.

Consider GAAGAUGUAUGGAAUUCUUTT against DARC, for which the median seed-adjusted z-score is 0.0814.

For CAACUGCAGCAGAUUCUAATT against MNAT1, the median seed-adjusted z-score is -0.335.

As for UCUUAUUUAUUCUACAUCCTT against TNFRSF6B, the median seed-adjusted z-score was 0.0458.

For the sequence GGUUAGGGCUUGACCCAAATT against HIBADH, the median seed-adjusted z-score is 0.234.

Regarding GGAGAACCACAGUUGCUUUTT against IL17RA, the median seed-adjusted z-score was -1.29 (active).

Take CCCACUAUGCAAAAUGUAATT against PCMT1: the median seed-adjusted z-score was 0.139.

As to CCAGAAAACUUGCGAAACATT against RFX4, the median seed-adjusted z-score is -0.0226.

For the sequence CCGGAAUUUUUGACAAGAATT against PTGS2, the median seed-adjusted z-score was -0.21.

Consider CAGCAGAACGUGUACGAGATT against ZBTB7A, for which the median seed-adjusted z-score was -0.344.

Consider CAUGAUAUCUGGACCCAAATT against SSX3, for which the median seed-adjusted z-score was 0.

As to GGACAUCCUGUCAUAGAAATT against UTP3, the median seed-adjusted z-score is -1.08 (active).

Turning to GCUUGUAGCUCUUAAGGUUTT against PPP2CA, the median seed-adjusted z-score was 0.731.

CAUCCAACGACAAUCUAUATT against ATP1A2: the median seed-adjusted z-score was 0.248.

For the sequence GGAUACAUUAAGCUAAUAATT against PRMT3, the median seed-adjusted z-score was 0.00875.

With UCGUGUUCCUAGUCAUCUATT against TCIRG1, the median seed-adjusted z-score is 0.123.

As for GCAAAUGUCAGAGAUUGAATT against SFXN5, the median seed-adjusted z-score is 0.

GAGUGGAAAUUUCACCUAUTT against IFNAR2: the median seed-adjusted z-score is -0.219.

As to CGAAAGUCCUCACCAACAATT against TSHZ1, the median seed-adjusted z-score was 0.526.

On to GGAGAUACUCCGAACCUCATT against TEX13A, for which the median seed-adjusted z-score is -1.22 (active).

As for GAGUGAUCAGAGACCGAAATT against IARS, the median seed-adjusted z-score was -0.198.

For GGCGUACGGUGAGAACAUUTT against ATP1B1, the median seed-adjusted z-score was 0.971.

Regarding ACCUGACCGUGUCGCUAUATT against DHRSX, the median seed-adjusted z-score is -0.686.

In the case of GAAGAGAACUUCUGCCGUATT against MST1, the median seed-adjusted z-score was -1.47 (active).

On to GGACCACGAUGAUCAUUGATT against CRMP1, for which the median seed-adjusted z-score was -0.354.

As to CCGUAAAGCUGCAUUAGAATT against CUGBP1, the median seed-adjusted z-score was 0.086.

For GGCCUAUGCUAAUCAUUCUTT against FANCA, the median seed-adjusted z-score is 0.418.

As for UUGAUAAGGUUAAACCACATT against CSTA, the median seed-adjusted z-score is -0.351.

As for GAAUCCUCCCAAUUGAUCATT against LSG1, the median seed-adjusted z-score is 1.31 (active).

As to GGAUACAAAGCACAUAACATT against UBE2D4, the median seed-adjusted z-score is 0.232.

On to CCGAGUAGCUGAAAUUGUUTT against BCL2L14, for which the median seed-adjusted z-score was -0.859.

With GGCUGAUUACGUUCGGGAATT against MYL2, the median seed-adjusted z-score was -0.0369.

For GGUUCCUUAUUAUAGUCCATT against GPR63, the median seed-adjusted z-score was -0.0154.

On to CCAAUGAUGUAUGAUCUAATT against UBE3A, for which the median seed-adjusted z-score is 0.0949.

The record behind these values is PubChem BioAssay AID1347426 (Functional Genomics Laboratory (NCATS/FGL), 2020).
